Results: the supplement of paper PMC12632987
Whole data set: some 1,800 sequences, median “median log2 fold change of GCK-ALFA target abundance (FLAG IP / Myc IP barcode read proportion)” near 0.14, cut for the lowest 2% near -0.84. Shown is part of a subset that was picked to be rich in the lowest values.

T1: TRAF2, Q12933
T1 chain: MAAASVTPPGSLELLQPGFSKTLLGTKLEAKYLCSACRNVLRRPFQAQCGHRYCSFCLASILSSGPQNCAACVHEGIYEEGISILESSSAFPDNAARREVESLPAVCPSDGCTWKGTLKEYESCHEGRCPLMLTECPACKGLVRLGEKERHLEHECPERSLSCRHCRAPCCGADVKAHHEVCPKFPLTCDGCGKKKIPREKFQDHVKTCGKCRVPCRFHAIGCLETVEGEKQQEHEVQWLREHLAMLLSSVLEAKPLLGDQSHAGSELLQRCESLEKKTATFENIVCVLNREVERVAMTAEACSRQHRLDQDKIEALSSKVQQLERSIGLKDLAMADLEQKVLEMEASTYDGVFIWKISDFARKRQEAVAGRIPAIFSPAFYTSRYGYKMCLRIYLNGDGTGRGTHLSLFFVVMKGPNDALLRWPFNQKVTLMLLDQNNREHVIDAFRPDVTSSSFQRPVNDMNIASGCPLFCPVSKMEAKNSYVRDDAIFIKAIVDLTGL

B1: traf2_out_14_17_1291 (protein)
chain: DIIEKLEEILKTAKELAKKYPELKLELTQLERKAESALVLAEMYEEDPSYKPELIQGLKNLIKLAKEVAEKLKPISAEAVKKLEEMEETAKEILKEVEAE
B2: traf2_out_20_3_2179 (protein)
chain: EELEEELEEELEEALELIKEAAKLADEETAKKLEELAERLKESRELSYEDRLVELSEIRRELLELAEAAKAAGKEELAAVLEEAAEELNEAMNLVYEIIE
B3: traf2_out_20_38_2003 (protein)
chain: SEEEEEERKLEEIIEVANEAYDEATERIAAMVAAGKTVEEIAAEVRAEVTRLLDAAGLEEERDELLADIDRALASPNALRLFARILARARALVKQKELNK
B4: traf2_out_20_38_2002 (protein)
chain: SMEEEEEERLKEIIDVANEAYDEATERIEALRAAGKSVEEIAAIVRAEVAELLDAAGLEEERDELLADIDRALSSPDALRLFARILARARALVKQKELNE
B5: traf2_out_13_95_1094 (protein)
chain: SKEVAEKIMEIADKMLDESLEVLKKLLEEMKKKGKLEEEIKEVLELAENQSINEAIHKLKELAKKYPEVKELLEKAIEELEEIRRKAGKEVAKILKEEKE
B6: traf2_out_8_174_2572 (protein)
chain: DEEKRLKVVADFSTEMADILDEFEEELKKASDLPLEELKKKAEELKKEALEKIDKLKKEWEAKVDEETAKLVQRAANSAKQQIENMAKGAILRKELEDAA
B7: traf2_out_16_177_1462 (protein)
chain: ELDKIMDRIVVLSKIKRAAEYAIENKKEEAEKYLKEAEKEAEEAGDEEGLKKIKELKELMEKNTEEAKKKLKELAKEAQKEAGKLVDEAEALLKARAAAE
B8: traf2_out_20_38_2031 (protein)
chain: SEEEEEKKRLEEAIKVANDAYDRYTERFAALRAAGRTVEEMAAETRAEVRELLTAAGLEEEAEELIADIDLALGSPEAERLLVRILARAEALVWQKKKNE
B9: traf2_out_11_169_830 (protein)
chain: EEAEKNRKINDFALELEEKAKEEFKKFVLELAKEEGLDVEEIKKIFEENKNKSLSAIAAAVIEYFKSKGKEEAAEKVLKKYEELKEKINKEATEKIKELE
B10: traf2_out_6_156_2413 (protein)
chain: MVEKIFEETLKKVEELIKKLSKASEEKKISYISKIAGTVYKALQQLREAGASLEEIKEFSERLKKEIEKLLKEAGLDEKTRNLVLSSVNAVFTVAIEEAK
B11: traf2_out_18_167_1822 (protein)
chain: SAETEAEIERLTDELVRVSEIRRLALLALEALRTDPAAADAARDALIAALNEVPEFRPDAAALRAAPRAELPALLERIAERAQRRAQELYERREELKKKQ
B12: traf2_out_3_89_2308 (protein)
chain: MEERKKTIEEMEKQMEAYVKGFEKSAKFVAKQMLADGMSLDTLRGVLEAAKSALLEVLRETAKERGLSEEEIEKLLKKAEEELNKVVDEVVADAAAKRAA
B13: traf2_out_6_156_2410 (protein)
chain: MVDAIFKEALEKIEKEIKKLSEASEEKKIKYISNIAGTVYRALQQLRDAGASLAEIEAFAKKLKAEIEKKLKEAGLPEDTINLVLSSINAVFDVAIADAK
B14: traf2_out_13_95_1152 (protein)
chain: SKELAEKINQIADDMLDQVEAKLQALLEKMKAAGKGVEEVQKALDLARYRSVNEAIALLEELSKKYPEFKELFDATIKEIKAIIREAGRKVAELIKEEEA
B15: traf2_out_11_131_656 (protein)
chain: MDAVAMAESAAERVDERLEIAKTLSPEERLRLARQSLDSLEALAEYLKEHVKEMSKEDVEKAAKILRESAEKILEFSPEVEEEAKEVEEAIKKLLEAAKA
B16: traf2_out_20_38_2032 (protein)
chain: SEEEEEERRLEEAIEVANEAYDRYTARFEEWQAAGKTVEEIAEETKKEVKELLEKAGLEEEAKILIEDIDLALSSPDAVRLLVRILARAEALVWQKEKEK
B17: traf2_out_19_16_1989 (protein)
chain: SKEEAEKLKKEMNKYLDEALELAKEAVENLDELSREELMDKLVEISELMRKAKELLQKYLELNKDDEEERKKVTEEFDKKYDEIMKLMTIIVKKIEELLK
B18: traf2_out_11_155_670 (protein)
chain: SEKQKLNNELVNELTEIADELKEKVEKILKEAAAAHPEHAEELAAVIASGKTLSGRSFARLAAQKFRELGLEEEAKKVEELLEEAQKKMNEVVKKYEEKL
B19: traf2_out_3_89_2310 (protein)
chain: GAERERTIEEMRREMERYIRGFRKSAERVAKEMLEDGMSLETLRGVLEAAKSALLEVLRERMRERGLSEEEIEELLEEAGRELDKVVEEVVAEAEERRKA

Target: T1, TRAF2, Q12933
Assay: median log2 fold change of GCK-ALFA target abundance (FLAG IP / Myc IP barcode read proportion) (log2 ratio); each designed protein is fused to an ALFA-tag nanobody in HEK293 cells to bring the named protein to FLAG-tagged glucokinase (GCK); Myc marks an untargeted standard; higher = target protein stabilised (more abundant)
Settings: target protein: 3xFLAG-MCP-GCK-ALFA reporter; HEK293 landing pad (RPLP)
Summary of the method: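 Sequencing of reverse-transcribed, amplified circular RNA barcodes from anti-FLAG and anti-Myc immunoprecipitates provided the readout for an ALFA-nanobody-fused binder library recombined into HEK293 landing-pad cells. Those cells were induced with 2 μg mL^−1 doxycycline, transfected with a plasmid expressing a FLAG-tagged target and a Myc-tagged standard, and lysed after 48 h. Target abundance is the per-binder median log2 ratio of FLAG to Myc barcode read proportions. Only barcodes at a proportion of ≥10^−7 in both replicates and binders with ≥3 barcodes per replicate were kept, with a 10^−6 pseudocount added before the two replicates were pooled.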
In the case of B1, the “median log2 fold change” value is reported as 0.128. In the case of B2, the “median log2 fold change” value is reported as -0.145. With B3 the “median log2 fold change” value was -0.767. With B4 the “median log2 fold change” value was -1.43. B5 was tested, and the “median log2 fold change” value was -0.0821. With B6 the “median log2 fold change” value was 0.209. In the case of B7, the “median log2 fold change” value is reported as -0.0546. In the case of B8, the “median log2 fold change” value is reported as -0.852. With B9 the “median log2 fold change” value was 0.00164. With B10 the “median log2 fold change” value was 0.231. For B11, the “median log2 fold change” value was 0.336. B12 was tested, and the “median log2 fold change” value was -0.103. For B13, the “median log2 fold change” value was 0.298. B14 was tested, and the “median log2 fold change” value was -0.574. For B15, the “median log2 fold change” value was 0.344. In the case of B16, the “median log2 fold change” value is reported as -1.23. With B17 the “median log2 fold change” value was 0.137. With B18 the “median log2 fold change” value was 0.263. In the case of B19, the “median log2 fold change” value is reported as -1.13.
